Several values for one entry are separate records, joined by “and”; a condition that tells them apart may be missing. Equal values may be shown once. Screen size: about 16,000 compounds; about 5,100 (32%) were called active. Roughly 25% stayed inconclusive and do not appear here. Some of the results follow. Values without a mark were called inactive. The call rests on the fitted dose curve; in most records, active means well fitted curve in the direction sought with a large enough effect; inconclusive means small, poorly fitted or top-dose-only effect, or effect the other way; inactive means no such curve, though single readings can be large or run the other way.
On the % scale 0 is the no-effect control and ±100 the full control effect.

The target in this experiment is Cytochrome P450 3A4 (Homo sapiens) (UniProt P08684). Put plainly: Cytochrome panel assay with activity outcomes. As to conditions: recombinant CYP, pro-luciferin dealkylation, luminescence, p450-cyp3a4; series mostly up to 57.1 µM; activity, negative = inhibition: at the top concentration.
Cytochrome P450 3A4 (Homo sapiens), sequence (P08684 whole entry, looked up): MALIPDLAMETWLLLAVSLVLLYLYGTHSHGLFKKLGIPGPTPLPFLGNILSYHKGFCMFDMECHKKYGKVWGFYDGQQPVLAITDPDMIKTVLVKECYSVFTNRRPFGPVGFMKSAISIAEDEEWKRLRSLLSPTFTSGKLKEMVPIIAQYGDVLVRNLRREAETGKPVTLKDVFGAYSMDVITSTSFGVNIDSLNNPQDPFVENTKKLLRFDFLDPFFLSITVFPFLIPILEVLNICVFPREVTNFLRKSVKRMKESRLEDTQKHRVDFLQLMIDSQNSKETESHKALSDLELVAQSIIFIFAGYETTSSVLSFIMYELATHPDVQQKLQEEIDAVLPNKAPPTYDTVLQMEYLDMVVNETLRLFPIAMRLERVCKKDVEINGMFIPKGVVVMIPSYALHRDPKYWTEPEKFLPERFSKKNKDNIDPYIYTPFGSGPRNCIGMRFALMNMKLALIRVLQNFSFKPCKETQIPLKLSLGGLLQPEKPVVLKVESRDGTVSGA
Turning to `N#Cc1ccccc1NC(=O)Nc1cccs1`, the “activity, negative = inhibition” value is -12.3%.

On to `Cc1cccc(C)c1NC(=O)COc1cccc(/C=N/NC(=O)C(=O)NCc2ccccc2)c1`, for which the “activity, negative = inhibition” value is -17.9%. For the compound `CC(O)(CS(=O)(=O)Cc1ccc(Cl)cc1)C(=O)Nc1cccc(C(F)(F)F)c1` (stereo not drawn), the AC50 was 2 µM (active).

As for `C/C(=N\NC(=O)c1cccc(F)c1)c1ccc(Br)s1`, the “activity, negative = inhibition” value is -16.5%.

As for `OC(COc1ccc(OCC(O)CN2CCCCCC2)cc1)CN1CCCCCC1` (stereo not drawn), the “activity, negative = inhibition” value was 3.14%.

As to `CCCS(=O)(=O)N1CCCC(C(=O)NCCCN2CCN(c3ccc(F)cc3)CC2)C1` (stereo not drawn), the activity, negative = inhibition is 14.9% [at 2.29 µM].

As to `COc1ccccc1N1CCN(CCCCN2C(=O)CCC2=O)CC1`, the “activity, negative = inhibition” value is -6.98%.

As for `CCOC(=O)c1cc2c(=O)n3ccccc3nc2n(CCCOC)c1=NC(=O)C(C)(C)C`, the AC50 was 15.8 µM (active).

Take `CC(=O)N=c1sc(S(N)(=O)=O)nn1C`: the “activity, negative = inhibition” value is -10.1% [at 25.6 µM].

In the case of `CN1CC[C@@]2(CCCN(C(=O)c3cccc(F)c3)C2)C1`, the “activity, negative = inhibition” value is -27.3%.

As for `CN1CCc2cc3c(cc2[C@@H]1[C@@H]1C(=O)Oc2c1ccc1c2OCO1)OCO3`, the AC50 is 1.26 µM (active).

As for `COc1ccc(Oc2ncc3ncc(=O)n(CCc4ccccc4)c3n2)cc1`, the AC50 is 1.26 µM (active).

With `COc1cccc(-c2cncnc2Nc2ccc(F)cc2)c1`, the AC50 was 0.794 µM (active).

Take `C[C@H](CN(C)C)C(O)(c1ccccc1)c1ccccc1`: the activity, negative = inhibition was -14.1% [at 11.4 µM].

As for `O=S(=O)(c1ccccc1)N1CCC2(CC1)CN(c1ncccn1)C2`, the “activity, negative = inhibition” value was 3.08%.

Regarding `Cc1ccc2nc(NC(=O)COC(=O)CSc3nc(C)cc(C)n3)sc2c1`, the “activity, negative = inhibition” value is 21.9%.

Regarding `Cc1ccccc1-c1nc(N2CCOCC2)c2ccccc2n1`, the AC50 is 15.8 µM (active).

On to `CC(=O)Nc1ccc2nc(C3CCCCC3)[nH]c2c1`, for which the “activity, negative = inhibition” value was -26.6%.

Regarding `COc1cccc(OC)c1OCCNC[C@@H]1COc2ccccc2O1`, the AC50 was 2 µM (active) and 2.51 µM (active).

Regarding `CC1CC(=O)c2cnc(N)nc2C1` (stereo not drawn), the “activity, negative = inhibition” value was 6.35%.

On to `O=C1C[C@H](c2ccccc2)[C@@H](c2ccc(Br)cc2)O1`, for which the “activity, negative = inhibition” value is 1.97% [at 11.4 µM].

Broadly, the AC50 is the concentration at which the activity in the assay is half-maximal.

Take `CCOCCn1c(CN(Cc2ccccc2)Cc2ccccc2)nc2c1c(=O)[nH]c(=O)n2C`: the AC50 is 15.8 µM (active).

For the compound `O=C(NCC1COc2ccccc2O1)C1CCN(S(=O)(=O)c2cccc3nsnc23)CC1` (stereo not drawn), the AC50 was 20 µM (active).

On to `NCCSS(=O)(=O)CCN`, for which the “activity, negative = inhibition” value is 5.43% [at 11.4 µM].

`Cc1c(Br)c([N+](=O)[O-])nn1CC(=O)NCc1ccccn1`: the “activity, negative = inhibition” value was 5.47%.

With `COc1ccc(CNC(=O)/C=C/c2ccc(OCCCF)cc2)cc1`, the AC50 is 5.01 µM (active).

`CCn1cc(C(=O)O)c(=O)c2cnc(N3CCNCC3)nc21`: the activity, negative = inhibition is 3.01% [at 25.6 µM].

Consider `CCSc1nnc(NC(=O)CSc2nc3c(cc2C#N)CCCC3)s1`, for which the AC50 is 10 µM (active).
